From ChEMBL document CHEMBL3988442, “University of Dundee, Small-Polar-MMV Screening Library” (2021)
Out of some 48,000 compounds screened, about 13,000 (27%) showed an effect of 50% or more. The list shows a part of the results.

System: Wolbachia pipientis
Assay: Anti-Wolbachia Cell-Based Screen
Format: functional
Set-up: scale not given: in the data most compounds retested in dose-response had high values
Settings: 5 µM

| SMILES | Percent Effect |
| --- | --- |
| O=C(Cc1ccccc1)N1CC[C@@H]2CNS(=O)(=O)[C@@H]2CC1 | -4.028% |
| Cc1cc(NC(=O)c2ccc(N3CCOCC3)c(C)c2)[nH]n1 | 7.693% |
| CN(C(=O)c1ccccc1NCC(=O)O)C(C1CC1)C1CC1 | 114.3% |
| Cc1cnn(CC2CCCN2CCc2nc3ccccc3c(=O)[nH]2)c1 (stereo not drawn) | -0.3603% |
| OCC1(O)CCN(Cc2ccc(C3CCCCO3)o2)CC1 (stereo not drawn) | 2.159% |
| O=C1CCC2(CCCN(C(=O)c3cccnc3)CC2)N1 (stereo not drawn) | -2.669% |
| CC(C)=CCN1CCN(Cc2ncc[nH]2)[C@H]2CS(=O)(=O)C[C@H]21 | -11% |
| Cc1ccc(-c2cn3c(n2)CO[C@@H](CNCc2nccn2C)C3)cc1 | -11.82% |
| CCCC(C)(C)NC(=O)c1cnc(CC)s1 | -7.388% |
| O=C(Cn1c(=O)n(Cc2ccco2)c2ncccc21)NC1CCCCC1 | -5.913% |
| Cc1cccc(CS(=O)(=O)CC(=O)N(C)Cc2ccccc2F)c1 | -4.083% |
| CCC(=O)N1CCCN(C(=O)c2cc(C)cc(Br)c2O)CC1 | 5.319% |
| Fc1ccc(Nc2ccc(C3CCN(Cc4ncc[nH]4)CC3)nc2)nc1 | 114.5% |
| CC(=O)N1N=C(c2ccco2)OC1C(=O)N(CC(C)C)CC(C)C (stereo not drawn) | 91.49% |
| CN1CCC(Oc2ccc(-n3ccnc3-c3nccn3C)cc2)CC1 | 110.4% |
| Cc1noc(C)c1C(=O)NCC(C)N(C)C (stereo not drawn) | -3.203% |
| Cc1ccccc1-c1cc(C(=O)NCCN2CCCS2(=O)=O)[nH]n1 | -0.2577% |
| N#Cc1cccc(N2CCC3(CCC(=O)N(CC(N)=O)C3)CC2)n1 | -17.91% |
| CCOc1ccccc1C(=O)N1CC(=O)N(C2CCC2)CC(O)C1 (stereo not drawn) | 90.13% |
| CC(c1cncs1)N(C)Cc1ccc(CCC(C)(C)O)cc1 (stereo not drawn) | -1.575% |
| CC(C)(C(=O)NCCCc1nc2ccccc2[nH]1)n1cc(Cl)cn1 | -7.293% |
| Cn1ccc(C(=O)N2CCCC(c3cc(O)n(C)n3)C2)n1 (stereo not drawn) | 89.67% |
| COc1cccc(CNC(=O)N2CCN(Cc3cc(C)on3)CC2)c1 | -11.4% |
| CCc1oc(C(=O)N(C)Cc2ccncc2)cc1CN(CC)CC | 110.2% |

| SMILES | Percent Effect |
| --- | --- |
| Cc1csc(C2CCCCN2C(=O)c2cc(C)n(C)n2)n1 (stereo not drawn) | 98.18% |
| Cn1cccc1C(=O)N1CCCC2(CCCN2S(C)(=O)=O)C1 (stereo not drawn) | 2.477% |
| O=C(C1CN(CC2CC2)CC12CCOCC2)N1CCCC1 (stereo not drawn) | -4.912% |
| O=C1N[C@@H]2CCN(C(=O)C3CCC3)[C@@H]2C(=O)N1c1ccc(F)cc1 | 10.21% |
| Cc1ccc(C)c(OCc2cc(C(=O)N(C)Cc3nonc3C)no2)c1 | -9.317% |
| Cc1cc(C2CCCN(C(=O)c3c(C)nn4cccnc34)C2)n[nH]1 (stereo not drawn) | -1.385% |
| CS(=O)(=O)c1cc(Cl)cnc1C1CCN(C(=O)C2CC2)CC1 | 82.8% |
| CNC(=O)c1ccc(-c2ccc(CNS(=O)(=O)N(C)C)cc2)nc1C | 96.06% |
| Cc1ccc(N2CCCC(N3CCC4(CC3)OCCO4)C2=O)cc1 (stereo not drawn) | -7.017% |
| Cn1nccc1CNC(=O)CCn1nc(C(F)(F)F)cc1C1CC1 | 108.8% |
| COCCN(Cc1ccccn1)C(=O)CC1OCCc2sccc21 (stereo not drawn) | 9.879% |
| CCOCCNc1nc(C2CCCC2)nc2c1cnn2C | -2.506% |
| Cn1cc(C(=O)N2CCC(c3nccn3Cc3ccncc3)CC2)cn1 | -25.63% |
| Cc1cnn(CC2CCCN2C(=O)c2c(F)cccc2Cl)c1 (stereo not drawn) | 118.3% |
| COCc1ncn2c1CN(S(=O)(=O)c1cccs1)CCC2 | -6.89% |
| Cc1ccc(OCc2cccc(C(=O)N(C)CCC#N)c2)cn1 | 10.32% |
| CCS(=O)(=O)N1CCC(c2nnc(CN3CCCCC3)n2C)CC1 | -11.51% |
| CC(CNC(=O)c1cc(C2CC2)on1)N1CCc2ccccc21 (stereo not drawn) | 110.3% |
| c1ccc(OCCN2CCC(c3cnccn3)CC2)cc1 | 90.65% |
| CC(C(=O)N(C)Cc1ccc(Br)o1)n1cncn1 (stereo not drawn) | -10.62% |
| O=C(O)C(F)(F)F.O=C([C@H]1C[C@@H]2[C@@H](C1)OCCN2CC1CC1)N1CCCC1 | -8.225% |
| CCOCCOc1ccccc1C(=O)N1C[C@H](C2CC2)[C@@H](N)C1 | -0.9919% |
| O=C(c1ccco1)N1CCC(CSCc2ccco2)CC1 | -5.267% |
| COCCN1CCCC(O)(CN2CCN(c3cnccn3)CC2)C1=O (stereo not drawn) | -3.22% |
